GluA2 TARP mod = modulators of AMPA receptor GluA2-stargazin complexes | HEK293 GluA2+stargazin, membrane potential dye (FDSS), glutamate EC50; hits were called plate by plate, in both directions | hit rate 3.5% among 40,000 | AID 1259245 | calls only at 30 µM | O88602+P19491;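 active means any of four per-well response measures lying three or more SD from its plate-wide compound average, in either direction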
GIRK2 activator = Activates human GIRK2-containing potassium channels; HEK293 GIRK2/NPY4 cells, thallium flux fluorescence; 34,000 tested, under 10 active; activation (% efficacy), % for hits at 37.5 µM;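 active means primary screen hit, no activity in plain HEK293 cells, and in GIRK2-only cells above 5% efficacy rising with concentration; inactive means the rest, including fluorescent compounds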;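 further: efficacy is normalized control-subtracted fluorescence 15 s after thallium addition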
The depositor's hits bear a star. The full list was thinned out, with hits kept by preference.

For COC(=O)c1ccc2c(=O)n(CCN3CCCCC3)c(=S)[nH]c2c1 the results were GluA2 TARP mod inactive and GIRK2 activator inactive.
`COc1ccc(-n2ccnc(SCC(=O)Nc3c(C)cc(C)cc3C)c2=O)cc1` gave GluA2 TARP mod inactive.
CS(=O)(=O)N1CCCc2cc(NC(=O)COc3ccccc3)ccc21 was read as GluA2 TARP mod inactive.
Screening O=C(c1ccccc1)c1ccc(OS(=O)(=O)N2CCCCC2)cc1 returned GluA2 TARP mod inactive.
CCCN(CCC)S(=O)(=O)c1cc(C(C)C)c(C)cc1OC was read as GluA2 TARP mod inactive.
`CCOC(=O)C1CCN(C(=O)CCc2csc(NC(=O)c3ccc[nH]c3=O)n2)CC1` gave GluA2 TARP mod inactive and GIRK2 activator inactive.
Screening CCCOc1cn(-c2ccc(F)cc2)nc1C(=O)NCCC(C)C returned GluA2 TARP mod active and GIRK2 activator inactive.
Screening COc1ccc(-c2csc(NC(=O)c3ccc(S(=O)(=O)C(C)C)cc3)n2)cc1OC returned GluA2 TARP mod inactive.
`O=S(=O)(c1ccc(Oc2ccccc2)cc1)N1CCN(c2ccc3nncn3n2)CC1` gave GluA2 TARP mod inactive and GIRK2 activator inactive.
For COc1cccc(OC)c1C(=O)NCC(c1cccs1)N1CCOCC1 (stereo not drawn) the results were GluA2 TARP mod inactive and GIRK2 activator inactive.
Screening O=C(Nc1cc(Cl)ccc1Cl)c1cc2c(cc1Br)OCCO2 returned GIRK2 activator inactive.
Screening CCCOc1ccc(N2CCN(C(=O)c3cc4ccccc4oc3=O)CC2)nn1 returned GluA2 TARP mod inactive and GIRK2 activator inactive.
Screening CCCCS(=O)(=O)N1CCN(c2ccc(Nc3cccc(C)n3)nn2)CC1 returned GluA2 TARP mod active and GIRK2 activator inactive.
O=C(NCCC(O)c1cccs1)C1(c2ccc(Cl)cc2)CCCC1 (stereo not drawn) was read as GluA2 TARP mod active and GIRK2 activator inactive.
Screening Cc1ccc(-n2c(-c3ccccc3)cn3c4c(=O)n(CC(N)=O)c(=O)n(C)c4nc23)cc1 returned GluA2 TARP mod inactive.
`COc1ccc(OC)c(-c2ccc(=O)n(Cc3cccc4ccccc34)n2)c1` gave GluA2 TARP mod active and GIRK2 activator inactive.
`NC(=S)c1cc2ccc(O)cc2oc1=O` gave GluA2 TARP mod inactive.
O=S(=O)(NCCOc1ccc(-c2ccc(F)cc2)nn1)c1ccc(Br)cc1 was read as GluA2 TARP mod active and GIRK2 activator inactive.
CCOC(=O)c1ccc2nc(C)cc(Nc3cccc([N+](=O)[O-])c3)c2c1 was read as GluA2 TARP mod active.
`Cc1c(Cl)cccc1S(=O)(=O)NCC(O)(c1ccccc1)C(F)(F)F` (stereo not drawn) gave GluA2 TARP mod active and GIRK2 activator inactive.
Screening CCCC(=O)Nc1ccc(O)c(C(=O)/C=C/c2ccc(C(=O)O)cc2)c1 returned GluA2 TARP mod inactive.
For CC(=O)c1ccc(C(=O)Nc2sc3c(c2-c2nc4ccccc4s2)CCN(C(C)C)C3)cc1 the results were GluA2 TARP mod inactive.
For O=C(Cn1nc2c(c1NC(=O)c1ccc3c(c1)OCO3)CSC2)NCC1CCCO1 (stereo not drawn) the results were GluA2 TARP mod inactive and GIRK2 activator inactive.
For CN(C)CCNC(=O)C(=O)Nc1ccc2c(c1)OCO2 the results were GluA2 TARP mod inactive and GIRK2 activator inactive.
`CCOc1cc(/C=C2\SC(=S)N(c3ccccc3C)C2=O)ccc1O` gave GluA2 TARP mod inactive.
Screening CC(C)S(=O)(=O)c1cccc(C(=O)Nc2sc3c(c2C(N)=O)CCCC3)c1 returned GluA2 TARP mod inactive and GIRK2 activator inactive.
CCn1c(SCC(=O)N2CCN(C(c3ccccc3)c3ccccc3)CC2)nc2ccccc2c1=O was read as GluA2 TARP mod active.
For CC(C)(C)c1nnc(N2CCCCC2)[nH]c1=O the results were GluA2 TARP mod inactive and GIRK2 activator inactive.
COC(=O)N1CCC(CNS(=O)(=O)c2ccc3c(c2)CCCC3)CC1 was read as GluA2 TARP mod inactive and GIRK2 activator inactive.
Screening CCCc1nc2ccccc2n1Cc1ccccc1OC returned GluA2 TARP mod active.
`Cc1cc(C)c(S(=O)(=O)N(C)c2ccc(Cl)cc2)cc1N(C)S(=O)(=O)c1ccccc1` gave GluA2 TARP mod active.
Screening O=C(Cc1cccc2ccccc12)NCC1CCN(C(=O)COc2ccccc2)CC1 returned GluA2 TARP mod active and GIRK2 activator inactive.

From PubChem
